Source: the supplement of paper PMC10981050
Structures can show the parent of a compound that is named as a salt.

What follows are compounds tested on OCI-AML2 (assay: cell viability relative to vehicle control; higher = less cytotoxic). Settings: 10 µM; SRSF2 genotype: P95H/wt.
Procedure, shortened: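 Each screen used CRISPR-edited mutant and wild-type clones from four leukaemia lines. Compounds were acoustically dispensed at a single 10 µM dose, and CellTiter-Glo luminescence was read after 48 h with the supernatant first removed. Viability was analysed in Genedata Screener and given as percent of the on-plate vehicle control.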

| SMILES | cell viability |
| --- | --- |
| OC[C@H]1O[C@@](CO)(O[C@H]2O[C@H](CO)[C@@H](O)[C@H](O)[C@H]2O)[C@@H](O[C@H]2O[C@H](CO)[C@@H](O)[C@H](O)[C@H]2O)[C@@H]1O [D-(+)-Melezitose] | 95.1% |
| COc1ccc2c3c1O[C@H]1C[C@@H](O)C=C[C@@]31CCN(C)C2 [Galanthamine] | 109% |
| COc1cc(C(=O)O)ccc1O [Vanillic acid] | 104% |
| CN[C@H]1CC[C@@H](c2ccc(Cl)c(Cl)c2)c2ccccc21 [Sertraline HCl] | 26.2% |
| Clc1ccc(CSC(Cn2ccnc2)c2ccc(Cl)cc2Cl)cc1 (centres undefined) [Sulconazole Nitrate] | 40% |
| CC1(C)[C@@H](O)CC[C@]2(C)[C@H]3C(=O)C=C4[C@@H]5C[C@@](C)(C(=O)O)CC[C@]5(C)CC[C@@]4(C)[C@]3(C)CC[C@@H]12 [Enoxolone (Glycyrrhetin)] | 110% |
| C[C@H](N=C(NC#N)Nc1cccc2ncccc12)c1ccccc1 | 108% |
| CC(C)n1nc(-c2cc3cc(O)ccc3[nH]2)c2c(N)ncnc21 [Torkinib (PP242)] | 9.37% |
| CC1(C)O[C@@H]2C[C@H]3[C@@H]4CCC5=CC(=O)C=C[C@]5(C)[C@H]4[C@@H](O)C[C@]3(C)[C@]2(C(=O)CO)O1 [Desonide] | 104% |
| O=C(Nc1ccccc1)N1CCN(c2nc(-c3ccccc3)ns2)CC1 | 62.7% |
| O=C1C[C@@H](c2ccccc2)Oc2cc(O)cc(O)c21 [Pinocembrin] | 95.1% |
| CC1OC(OC2C(OC3CCC4(C)C(CCC5(C)C4CC=C4C6CC(C)(C)CCC6(C(=O)OC6OC(COC7OC(CO)C(O)C(O)C7O)C(O)C(O)C6O)CCC45C)C3(C)CO)OCC(O)C2O)C(O)C(OC2OC(CO)C(O)C(O)C2O)C1O (centres undefined) [Macranthoidin A] | 98% |
| Cc1ccc(Nc2c(F)cccc2Cl)c(CC(=O)O)c1 [Lumiracoxib (COX-189)] | 109% |
| CC(C)=CCC[C@](C)(O[C@@H]1O[C@H](CO)[C@@H](O)[C@H](O)[C@H]1O)[C@H]1CC[C@]2(C)[C@@H]1[C@H](O)C[C@@H]1[C@@]3(C)CC[C@H](O)C(C)(C)[C@@H]3CC[C@]12C [Ginsenoside CK] | 65.3% |
| CCCCCCCCCC(C)=O [Methylnonylketone] | 99.5% |
| COc1cc(O)c(C(=O)/C=C/c2ccccc2)c(OC)c1 [Flavokawain B] | 22.8% |
| c1ccc(CNc2nc(NCc3ccccc3)c3ccccc3n2)cc1 | 0.21% |
| Nc1nonc1C(=Nc1ccc(F)c(Cl)c1)NO | 98.2% |
| NC(=O)c1ccc[n+]([O-])c1 [Nicotinamide N-oxide] | 112% |
| CCCCNC(=O)NS(=O)(=O)c1ccc(C)cc1 [Tolbutamide] | 101% |

| SMILES | cell viability |
| --- | --- |
| O=C(CCN1CCN(C(=O)OCc2cc(Cl)cc(Cl)c2)CC1)c1ccc2[nH]c(=O)oc2c1 | 88.2% |
| CC1=NN(c2ccccc2)C(=O)C1 [Edaravone (MCI-186)] | 116% |
| CNC(=C[N+](=O)[O-])NCCSCc1csc(CN(C)C)n1 [Nizatidine] | 92.9% |
| CC1=C(/C=C/C(C)=C/C=C/C(C)=C/C=C/C=C(C)/C=C/C=C(C)/C=C/C2=C(C)C(=O)[C@@H](O)CC2(C)C)C(C)(C)C[C@H](O)C1=O [Astaxanthin] | 89.8% |
| O=C(O)c1cc(O)c2c(c1)[C@@H]([C@H]1c3cc(C(=O)O)cc(O)c3C(=O)c3c(O[C@@H]4O[C@H](CO)[C@@H](O)[C@H](O)[C@H]4O)cccc31)c1cccc(O[C@@H]3O[C@H](CO)[C@@H](O)[C@H](O)[C@H]3O)c1C2=O [Sennoside B] | 77.4% |
| c1ccc2[nH]c(-c3cscn3)nc2c1 [Thiabendazole] | 93.6% |
| CC1(C)S[C@@H]2[C@H](NC(=O)C(c3ccccc3)S(=O)(=O)O)C(=O)N2[C@H]1C(=O)O (some centres undefined) [Sulbenicillin Sodium] | 90.7% |
| COc1ccc(COc2ccc(Cc3cnc(N)nc3N)cc2OC)cc1 | 66% |
| CNC(=O)c1cnn(-c2nc(N)c3ncn([C@@H]4O[C@H](CO)[C@@H](O)[C@H]4O)c3n2)c1 [Regadenoson] | 104% |
| O=C1CCC(N2C(=O)c3ccccc3C2=O)C(=O)N1 (centres undefined) [Thalidomide] | 93.8% |
| C[C@@]1(C(=O)Nc2ccc(F)nc2)CCCN1c1nc(Nc2cc(C3CC3)n[nH]2)c2cccn2n1 | 7.63% |
| COc1cc(C(=O)NC2CCN(C)CC2)ccc1Nc1ncc2c(n1)N(C1CCCC1)CC(F)(F)C(=O)N2C | 4.16% |
| COc1nc2ccc(Br)cc2cc1[C@@H](c1ccccc1)[C@@](O)(CCN(C)C)c1cccc2ccccc12 [Bedaquiline] | 38.5% |
| CC(C)=CCC/C(C)=C/C=O [Citral] | 95.3% |
| O=C(/C=C/c1ccc(O)c(O)c1)c1ccc(O)cc1O [Butein] | 84.1% |
| COc1ccc(CCc2nc3cc(-c4c(C)noc4C)ccc3n2C[C@H](C)N2CCOCC2)cc1Cl | 45.7% |
| CC(O)c1cc(C(=O)N[C@@H](C)Cn2ccc(-c3ccc(C#N)c(Cl)c3)n2)n[nH]1 (some centres undefined) | 91.4% |
| Cc1cc(C)nc(SCC(=O)Nc2ncc(Cc3cccc4ccccc34)s2)n1 | 61.4% |
| COc1ccc(CCNCc2ccc(OCc3ccc(Cl)nc3)c(OC)c2)cc1OC | 91.4% |
